Test results from PubChem BioAssay (Tox21).
Records with an inconclusive call do not appear. Entries that show only a call come without a potency. Active and inactive are the calls of the source. Unless noted, the call rests on the fitted dose curve; in most records, active means well fitted curve in the direction sought with a large enough effect in the repeat runs; inconclusive means weak or mixed curves; inactive means no such curve, though single readings can be large; an effect the other way counts as inactive or inconclusive.

Columns and labels:
[1] = qHTS assay for small molecule agonists of the p53 signaling pathway - cell viability (AID 651633; calls by dose curve; further: nearly all actives have a fitted effect of over 30% in size; further: potency means the concentration at half of the fitted maximal effect)
How it was run: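 Viability counter-read: CellTiter-Glo luminescence (30 min, room temperature) in the same p53RE-bla plates. These plates had been exposed to compounds for 16 h at 37 C.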

[2] = qHTS assay for small molecules that induce genotoxicity in human embryonic kidney cells expressing luciferase-tagged ATAD5 - cell viability (AID 651634; calls by dose curve; further: nearly all actives have a fitted effect of over 25% in size; further: potency means the concentration at half of the fitted maximal effect)
How it was run: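 Quantitative high-throughput format. HEK293T cells expressing ATAD5 fused to luciferase were plated at 2,000 cells/well and treated 15.5 hr with compound versus DMSO. Viability was determined by fluorescent live-cell protease substrate, 30 min at 37C.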

[3] = qHTS assay for small molecule disruptors of the mitochondrial membrane potential - cell viability (AID 720634; calls by dose curve; further: nearly all actives have a fitted effect of over 20% in size; further: potency means the concentration at half of the fitted maximal effect)
How it was run: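 Same-well counter-screen: following the MMP dye addition, CellTiter-Glo was added to 1 hr compound-treated HepG2 cells and luminescence read after 30 min at room temperature.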

[4] = qHTS assay to test for compound auto fluorescence at 590 nm (red) in HepG2 cells (AID 720674)
How it was run: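 We screened compounds on adherent HepG2 cells, incubating them for an hour at 37 C in 5% CO2 before reading emission at 590 nm under 540 nm excitation; values reflect equivalence to Rose Bengal sodium fluorescence.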

[5] = qHTS assay to test for compound auto fluorescence at 535 nm (green) in HepG2 cells (AID 720675)
[6] = qHTS assay to test for compound auto fluorescence at 460 nm (blue) in HEK293 cells (AID 720678)
How it was run: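 HEK293 cells (2,000/well, medium with 10% dialyzed FBS) attached 4-5 hr, then exposed to compound overnight at 37C, 5% CO2. Blue fluorescence read at 405/460 nm, with triamterene as reference fluorophore.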

[7] = qHTS assay to test for compound auto fluorescence at 590 nm (red) in HEK293 cells (AID 720679)
How it was run: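 HEK293 cells (2,000/well, 10% dialyzed FBS) attached 4-5 hr, then dosed with compound or DMSO and incubated overnight at 37C, 5% CO2. Red fluorescence read at 540/590 nm, Rose Bengal sodium as reference fluorophore.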

[8] = qHTS assay for small molecule disruptors of the mitochondrial membrane potential (AID 720635); further: potency means the concentration at half of the fitted maximal effect
How it was run: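 Mitochondrial membrane potential tracked with Mito-MPS dye, red aggregates (ex 540/em 590 nm) against green monomers (ex 490/em 535 nm). Compound treatment 1 hr at 37C, dye 30 min in HepG2.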

SMILES | Potency [1] | Potency [2] | Potency [3] | Potency [4] | Potency [5] | Potency [6] | Potency [7] | Potency [8]
CCN(CC)CCCC(C)Nc1cc(/C=C/c2ccccc2Cl)nc2cc(Cl)ccc12 (stereo not given) | inactive | inactive | inactive | inactive | inactive | inactive | inactive | 
C=C1C(=O)O[C@H]2[C@H]1CC/C(C)=C\CC[C@@]1(C)O[C@@H]21 | 29.8 µM (active) |  | inactive | inactive | inactive | inactive | inactive | 
CO[C@H]1C[C@H](O[C@@H]2/C(C)=C/C[C@@H]3C[C@@H](C[C@]4(CC[C@H](C)[C@@H](C5CCCCC5)O4)O3)OC(=O)[C@@H]3C=C(C)/C(=N/O)[C@H]4OC/C(=C\C=C\[C@@H]2C)[C@]43O)O[C@@H](C)[C@@H]1O |  |  | inactive | inactive | inactive | inactive | inactive | 
CC1=C(/C=C/C(C)=C/C=C/C(C)=C/C=C/C=C(C)/C=C/C=C(C)/C=C/C2=C(C)C(=O)CCC2(C)C)C(C)(C)CCC1=O | inactive | inactive | inactive | inactive | inactive | inactive | inactive | 
CC[C@H](C)[C@@H]1NC(=O)[C@H](Cc2ccc(O)cc2)NC(=O)[C@@H](N)CSSC[C@@H](C(=O)N2CCC[C@H]2C(=O)N[C@@H](CC(C)C)C(=O)NCC(N)=O)NC(=O)[C@H](CC(N)=O)NC(=O)[C@H](CCC(N)=O)NC1=O | inactive | inactive | inactive | inactive | inactive | inactive | inactive | inactive
C#C[C@]1(O)CC[C@H]2[C@@H]3CCC4=CCCC[C@@H]4[C@H]3C(=C)C[C@@]21CC |  | inactive |  | inactive | inactive | inactive | inactive | 21.1 µM (active)
CC(=C\c1ccccc1)/C=C1/SC(=S)N(CC(=O)O)C1=O | inactive |  | inactive | inactive | inactive | inactive | inactive | 
CCCCC/C=C\C/C=C\C/C=C\CCCCC(=O)O | inactive | inactive | inactive | inactive | inactive | inactive | inactive | 
CCCCCCCCCCCCCCCCCC[N+](C)(C)CCC[Si](OC)(OC)OC |  | inactive | inactive | inactive | inactive | inactive | inactive | 
C=C1C(=C/C=C2\CCC[C@]3(C)[C@@H]([C@H](C)CCCC(C)(C)O)CC[C@@H]23)C[C@@H](O)C[C@@H]1O | 21.1 µM (active) |  | inactive | inactive | inactive | inactive | inactive | 10.6 µM (active)
C#C[C@]1(O)CC[C@H]2[C@@H]3CCC4=C/C(=N/O)CC[C@@H]4[C@H]3CC[C@@]21CC | inactive |  | inactive | inactive | inactive | inactive | inactive | 10.6 µM (active)
Cc1cc(C)c(NC(=O)C[C@H](CC(=O)O)c2cccc3ccccc23)c(C(=O)N2CCC3(CCCC3)CC2)c1 | inactive | inactive | inactive | inactive | inactive | inactive | inactive | 
CC1(C)S[C@@H]2[C@H](NC(=O)C3(N)CCCCC3)C(=O)N2[C@H]1C(=O)O |  | inactive | inactive | inactive | inactive | inactive | inactive | 
CCC[C@@]1(CCc2ccccc2)CC(O)=C([C@H](CC)c2cccc(NS(=O)(=O)c3ccc(C(F)(F)F)cn3)c2)C(=O)O1 |  | inactive | inactive | inactive | inactive | inactive | inactive | 23.7 µM (active)
CCCCCCCCCCCCCCCCCC(=O)OCC(C)O (stereo not given) | inactive | 23.7 µM (active) | inactive | inactive | inactive | inactive | inactive | 
CC1=C[C@H](O)CC(C)(C)[C@H]1/C=C/C(C)=C/C=C/C(C)=C/C=C/C=C(C)/C=C/C=C(C)/C=C/C1=C(C)C[C@@H](O)CC1(C)C |  | inactive | inactive | inactive | inactive | inactive | inactive | 
O=C(O)C1CCCN1 (stereo not given) | inactive | inactive | inactive | inactive | inactive | inactive | inactive | inactive
CC1CCCC1 |  |  |  | inactive |  | inactive | inactive | 
COc1ccc(C[C@@H](C)NC[C@H](O)c2ccc(O)c(NC=O)c2)cc1 |  |  | inactive | inactive |  | inactive | inactive | 
CN(C)CCOc1ccccc1Cc1ccccc1 (tested in a mixture with another compound) | inactive | inactive | inactive | inactive | inactive | inactive | inactive | 
CCOC(=O)[C@H](CS)NCCN[C@@H](CS)C(=O)OCC |  | inactive | inactive | inactive | inactive | inactive | inactive | inactive
COc1ccc2c(c1)OC(C)(C)C(c1ccccc1)C2c1ccc(OCCN2CCCC2)cc1 (stereo not given) | 29.8 µM (active) | 26.6 µM (active) | inactive | inactive | inactive | inactive | inactive | 
CCCCCCOc1ccc(C(=N)N(CCCC)CCCC)c2ccccc12 | 21.1 µM (active) |  | 26.6 µM (active) | inactive | inactive | inactive | inactive | 8.41 µM (active)
CC(=O)Nc1ccc(NC(=S)NC(=O)c2ccc(C(C)(C)C)cc2)cc1 |  | inactive | inactive | inactive | inactive | inactive | inactive | 2.11 µM (active)
Cc1ccccc1 |  |  |  | inactive | inactive | inactive | inactive | 
CCN(CC)CCOCCOC(=O)C(CC)(CC)c1ccccc1 | inactive | inactive | inactive | inactive | inactive | inactive | inactive | 
OCC(O)CO |  |  |  | inactive | inactive | inactive | inactive | 
